Experimental data: PubChem BioAssay (NCATS)
Inconclusive results are not listed. Activity calls are given as the source filed them. Unless noted, the call rests on the fitted dose curve; in most records, active means well fitted curve in the direction sought with a large enough effect; inconclusive means small, poorly fitted or top-dose-only effect, or another doubt; inactive means no such curve, though single readings can be large; an effect the other way counts as inactive or inconclusive.

Key:
[1] = Cell Viability - Hek293 (AID 427;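 active means compounds whose dose-response curve shows a full or clear partial loss of cell viability, called from curve shape rather than a numeric limit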;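 further: potency means the concentration at half of the fitted maximal effect; cells exposed to compound for 40 hours at 37 °C before reading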); conditions: qHTS
Method in brief: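 HEK293 cells in complete medium were exposed to compound for 40 hr at 37 °C, then cellular ATP was read by CellTiter-Glo luminescence. Data were normalized to DMSO (basal) and 100 uM tamoxifen (100% inhibition), and AC50 came from Hill fits.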

[2] = Cell Viability - SK-N-SH (AID 435; calls by dose curve;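 further: potency means the concentration at half of the fitted maximal effect; compound exposure lasted 40 h at 37 °C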); conditions: SK-N-SH neuroblastoma cell viability qHTS
Method in brief: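 SK-N-SH neuroblastoma cells (1500/well) treated 40 h at 37 °C in complete medium; viability read as cellular ATP by CellTiter-Glo luminescence. Normalized to DMSO and 100 uM tamoxifen; AC50 from Hill fits of qHTS concentration-response.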

[3] = Cell Viability - Renal Proximal Tubule (AID 545); conditions: renal proximal tubule cells viability, primary cells of rat origin; activity change, negative = cytotoxicity: at 91.7 µM (top of the series);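 further: 0% = DMSO only and -100% = 100 µM tamoxifen; nearly all actives have a fitted effect of over 40% in size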
Method in brief: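 Rat renal proximal tubule primary cells, 1000/well, exposed to compounds for 40 hr at 37 °C in complete medium; cellular ATP read by CellTiter-Glo luminescence. AC50 from concentration-response fitted with standard Hill equation.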

[4] = MultiTox-Fluor Cytotoxicity Assay - LYMP1-001 - Live Cells (AID 947); conditions: LYMP1-001 lymphoblastoid cells, live-cell protease fluorescence viability; series mostly up to 92.2 µM;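 further: 0% = DMSO only and full inhibition = tetraoctylammonium bromide control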
[5] = MultiTox-Fluor Cytotoxicity Assay - LYMP1-002 - Dead Cells (AID 960); conditions: LYMP1-002 lymphoblastoid cells, dead-cell protease fluorescence; series mostly up to 46.1 µM; further: nearly all actives have a fitted effect of over 60% in size
Method in brief: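 LYMP1-002 cells 2500/well; 5 hr 37 C pre-incubation; compound 16 hr 37 C; MultiTox-Fluor reagent 60 min RT; dead-cell fluor Ex/Em 485/520. Norm. to DMSO (0%) vs 15 uM tetraoctylammonium bromide (100%); Hill AC50.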

[6] = Cell Viability - LYMP2-005 (AID 967); conditions: LYMP2-005 lymphoblastoid cell viability; series mostly up to 92.2 µM;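 further: plate controls were DMSO only for no effect and 92 µM tetraoctylammonium bromide control for full effect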
Method in brief: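 Human lymphoblastoid LYMP2-005 cells, 2,500 per well in complete medium, rested 5 h at 37C then compound-treated 24 h at 37C. Intracellular ATP read by CellTiter-Glo luminescence after 30 min at room temperature; AC50 from Hill-equation fits of concentration-response data.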

[7] = Cell Viability - LYMP2-009 (AID 968); conditions: LYMP2-009 lymphoblastoid cell viability; series mostly up to 92.2 µM;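 further: 0% = DMSO alone and the full-kill end = tetraoctylammonium bromide at 92 µM; nearly all actives have a fitted effect of over 55% in size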
[8] = Cell Viability - LYMP2-015 (AID 971); conditions: LYMP2-015 lymphoblastoid cell viability; series mostly up to 92.2 µM;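 further: 0% = DMSO only and full effect = 92 µM tetraoctylammonium bromide; nearly all actives have a fitted effect of over 55% in size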
Method in brief: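 Luminescent ATP read-out (CellTiter-Glo) served as the viability measure after lymphoblastoid cells were exposed to compounds for 24 hours at 37 C. Concentration-response data were fitted with the Hill equation to give AC50.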

[9] = Cell Viability - LYMP2-019 (AID 973); conditions: LYMP2-019 lymphoblastoid cell line viability; series mostly up to 92.2 µM;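 further: 0% = DMSO alone and full effect = 92 µM tetraoctylammonium bromide; nearly all actives have a fitted effect of over 55% in size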
Method in brief: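 Luminescent ATP read-out (CellTiter-Glo, 30 min room temperature) served as the viability measure after 24 hr treatment of lymphoblastoid cells at 37 C. Concentration-response data were fitted to the Hill equation for AC50.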

[10] = Cell Viability - LYMP2-006 (AID 978); conditions: LYMP2-006 lymphoblastoid cell viability, qHTS; series mostly up to 92.2 µM; further: on the % scale 0 is the no-effect control and ±100 the full control effect; nearly all actives have a fitted effect of over 60% in size
Method in brief: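 Human lymphoblastoid cells (LYMP2-006), 2500/well in complete medium, were treated with compound for 24 hr at 37 C. Cellular ATP was read by CellTiter-Glo luminescence after 30 min, and AC50 values came from Hill-equation fits of concentration-response data.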

[11] = Cell Viability - LYMP2-010 (AID 981); conditions: LYMP2-010 lymphoblastoid cell viability, qHTS; series mostly up to 92.2 µM; further: on the % scale 0 is the no-effect control and ±100 the full control effect; nearly all actives have a fitted effect of over 55% in size
Method in brief: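 Luminescent ATP signal (CellTiter-Glo) served as the viability read-out. Cells of the human lymphoblastoid line were treated with compound over a concentration range for 24 hours at 37 C, and AC50 values came from Hill-equation modeling.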

[12] = qHTS assay for small molecule agonists of retinoid X receptor alpha signaling (AID 588544); conditions: HEK293T RXRa-UAS-bla, beta-lactamase reporter, 18 h; 530 nm emission
[13] = target: Thyroid hormone receptor beta (Homo sapiens) (UniProt P10828); test: qHTS assay for small molecule antagonists of thyroid hormone receptor beta signaling (AID 588547; active means well fitted inhibition curve with a large enough effect in the signal ratio, with a control signal flat, not every such curve was filed as active; the % refers to the signal ratio;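 further: cells stimulated with 0.4 nM T3 agonist during compound exposure; on the % scale 0 is the no-effect control and ±100 the full control effect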); conditions: TR-UAS-bla HEK293, beta-lactamase ratio, antagonist mode, 18 h
Chain of Thyroid hormone receptor beta (Homo sapiens) (P10828 whole entry, looked up): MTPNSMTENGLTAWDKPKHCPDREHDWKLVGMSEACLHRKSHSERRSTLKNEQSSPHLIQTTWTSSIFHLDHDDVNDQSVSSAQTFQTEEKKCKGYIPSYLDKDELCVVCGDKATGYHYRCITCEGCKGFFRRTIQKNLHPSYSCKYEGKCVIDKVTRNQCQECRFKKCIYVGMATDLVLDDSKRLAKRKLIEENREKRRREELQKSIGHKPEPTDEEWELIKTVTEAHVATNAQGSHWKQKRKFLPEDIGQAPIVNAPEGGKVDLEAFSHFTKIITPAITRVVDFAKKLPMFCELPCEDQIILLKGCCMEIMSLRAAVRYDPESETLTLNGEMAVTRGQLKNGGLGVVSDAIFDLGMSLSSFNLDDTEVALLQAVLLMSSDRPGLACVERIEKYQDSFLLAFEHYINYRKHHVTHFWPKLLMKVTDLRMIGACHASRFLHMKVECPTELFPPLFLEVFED
Method in brief: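 TR-UAS-bla GripTite HEK293 cells in 2% charcoal/dextran FBS medium were preincubated 4 h at 37 C, given compound (0.59 nM to 92 uM) plus 0.4 nM T3 (final) for 18 h, then CCF4 for 2 h at RT; Hill fit gave IC50.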

[14] = target: Voltage-gated inwardly rectifying potassium channel KCNH2 (Homo sapiens) (UniProt Q12809); test: qHTS Assay for Small Molecule Inhibitors of the Human hERG Channel Activity (AID 588834); conditions: U2OS BacMam hERG, FluxOR thallium flux fluorescence; series mostly up to 92.2 µM;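 further: top concentration of the series differs between compounds; on the % scale 0 is the no-effect control and ±100 the full control effect; lower thallium flux fluorescence means stronger hERG block; nearly all actives have a fitted effect of over 50% in size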
Chain of Voltage-gated inwardly rectifying potassium channel KCNH2 (Homo sapiens) (Q12809 whole entry, looked up): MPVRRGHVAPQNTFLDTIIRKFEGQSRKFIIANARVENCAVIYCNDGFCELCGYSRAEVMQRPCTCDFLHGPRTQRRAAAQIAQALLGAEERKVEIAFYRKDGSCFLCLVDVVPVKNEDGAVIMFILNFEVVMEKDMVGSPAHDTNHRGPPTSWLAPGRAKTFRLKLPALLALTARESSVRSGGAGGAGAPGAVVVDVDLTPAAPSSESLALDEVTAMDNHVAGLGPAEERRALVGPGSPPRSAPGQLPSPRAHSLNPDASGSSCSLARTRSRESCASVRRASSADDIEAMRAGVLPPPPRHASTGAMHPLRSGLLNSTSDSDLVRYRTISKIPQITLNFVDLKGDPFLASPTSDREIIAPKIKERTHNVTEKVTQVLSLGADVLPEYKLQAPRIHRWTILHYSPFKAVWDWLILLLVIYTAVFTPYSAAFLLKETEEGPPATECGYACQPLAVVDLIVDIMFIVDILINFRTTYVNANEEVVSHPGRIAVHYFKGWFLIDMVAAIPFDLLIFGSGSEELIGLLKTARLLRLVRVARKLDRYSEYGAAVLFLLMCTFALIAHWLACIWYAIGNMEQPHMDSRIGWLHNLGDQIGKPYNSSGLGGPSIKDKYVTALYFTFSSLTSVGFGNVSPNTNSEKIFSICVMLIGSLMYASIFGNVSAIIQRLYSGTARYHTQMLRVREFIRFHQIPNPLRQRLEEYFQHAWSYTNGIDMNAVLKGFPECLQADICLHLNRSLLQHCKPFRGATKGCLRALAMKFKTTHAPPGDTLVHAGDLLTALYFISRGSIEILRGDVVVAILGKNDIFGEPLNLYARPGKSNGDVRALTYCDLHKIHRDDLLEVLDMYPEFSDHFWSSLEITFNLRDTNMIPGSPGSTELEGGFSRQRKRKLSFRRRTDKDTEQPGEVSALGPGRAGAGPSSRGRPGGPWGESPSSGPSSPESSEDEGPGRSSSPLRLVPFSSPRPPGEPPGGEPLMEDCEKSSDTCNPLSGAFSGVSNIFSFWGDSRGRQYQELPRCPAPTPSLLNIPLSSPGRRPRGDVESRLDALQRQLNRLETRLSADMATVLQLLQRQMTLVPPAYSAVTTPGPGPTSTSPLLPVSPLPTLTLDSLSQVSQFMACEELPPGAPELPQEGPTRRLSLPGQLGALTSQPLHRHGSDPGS
Method in brief: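 U2OS cells BacMam-transduced with hERG, 2000 cells/well, compound ~10 min at 37 °C before stimulation buffer. FluxOR thallium flux fluorescence read kinetically on FDSS; decrease indicates block; AC50 from Hill fits.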

[15] = qHTS assay for small molecule disruptors of the mitochondrial membrane potential - 1 hr assay (AID 651754; calls by dose curve; further: on the % scale 0 is the no-effect control and ±100 the full control effect; nearly all actives have a fitted effect of over 35% in size); conditions: series mostly up to 92.2 µM
Method in brief: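 HepG2, 2,000 cells/well, overnight attachment; cpd or DMSO 1 hr, 37C/5% CO2; Mito-MPS dye 30 min, 37C; fluorescence monomer (490/535) and aggregate (540/590).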

[16] = qHTS assay for small molecule disruptors of the mitochondrial membrane potential - 5 hr assay (AID 651755; calls by dose curve; further: on the % scale 0 is the no-effect control and ±100 the full control effect; nearly all actives have a fitted effect of over 40% in size); conditions: JC-1-type ratio dye; series mostly up to 92.2 µM
Method in brief: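 HepG2 cells, attached overnight at 37C, were exposed to compound or DMSO for 5 hr at 37C, 5% CO2. Mito-MPS dye was then added for 30 min, and fluorescence read at 490/535 nm (monomers) and 540/590 nm (aggregates).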

[17] = qHTS assay for small molecule antagonists of the retinoid-related orphan receptor gamma (ROR-gamma) signaling pathway - cell viability counter screen (AID 720652; active means well fitted curve in the direction sought with a large enough effect in the repeat runs; an effect the other way counts as inactive or inconclusive;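 further: compound exposure lasted 16 hr before ATP read; on the % scale 0 is the no-effect control and ±100 the full control effect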); conditions: RORgamma reporter cell line viability counter screen; series mostly up to 92.2 µM
Method in brief: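 Luminescence from CellTiter-Glo after 30 min at room temperature reported cellular ATP as the cytotoxicity measure. Cells were the CHO reporter line with doxycycline-induced ROR-gamma expression, exposed to compound for 16 hr at 37 C.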

[18] = target: Nuclear receptor subfamily 1 group I member 2 (Rattus norvegicus) (UniProt Q9R1A7); test: qHTS assay for small molecule activators of the rat pregnane X receptor (rPXR) signaling pathway (AID 651751; call rule not given here; further: 0% is about no effect); conditions: rPXR reporter cells, luciferase (One-Glo), 24 h
Chain of Nuclear receptor subfamily 1 group I member 2 (Rattus norvegicus) (Q9R1A7 whole entry, looked up): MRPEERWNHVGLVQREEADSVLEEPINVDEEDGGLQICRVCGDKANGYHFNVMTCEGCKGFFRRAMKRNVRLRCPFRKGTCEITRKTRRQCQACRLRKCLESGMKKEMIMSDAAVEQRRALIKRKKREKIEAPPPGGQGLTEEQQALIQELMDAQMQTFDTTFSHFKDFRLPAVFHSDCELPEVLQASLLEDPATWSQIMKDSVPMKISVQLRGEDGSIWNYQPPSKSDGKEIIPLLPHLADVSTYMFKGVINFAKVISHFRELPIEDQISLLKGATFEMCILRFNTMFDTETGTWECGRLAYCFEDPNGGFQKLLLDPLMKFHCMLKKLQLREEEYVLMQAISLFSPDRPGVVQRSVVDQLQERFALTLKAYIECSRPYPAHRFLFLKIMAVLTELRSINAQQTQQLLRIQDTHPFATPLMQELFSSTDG

[19] = target: Glucocorticoid receptor (Homo sapiens) (UniProt P04150); test: qHTS assay for small molecule agonists of glucocorticoid receptor signaling (AID 588532; active means well fitted curve in the direction sought with a large enough effect in the signal ratio, with a control signal flat; the % refers to the signal ratio;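 further: 100% = dexamethasone at 0.1 µM and 0% = DMSO only wells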); conditions: HeLa MMTV-bla, beta-lactamase ratio, agonist, 18 h; stronger effect = higher value; percent of dexamethasone control, DMSO zero
Chain of Glucocorticoid receptor (Homo sapiens) (P04150 whole entry, looked up): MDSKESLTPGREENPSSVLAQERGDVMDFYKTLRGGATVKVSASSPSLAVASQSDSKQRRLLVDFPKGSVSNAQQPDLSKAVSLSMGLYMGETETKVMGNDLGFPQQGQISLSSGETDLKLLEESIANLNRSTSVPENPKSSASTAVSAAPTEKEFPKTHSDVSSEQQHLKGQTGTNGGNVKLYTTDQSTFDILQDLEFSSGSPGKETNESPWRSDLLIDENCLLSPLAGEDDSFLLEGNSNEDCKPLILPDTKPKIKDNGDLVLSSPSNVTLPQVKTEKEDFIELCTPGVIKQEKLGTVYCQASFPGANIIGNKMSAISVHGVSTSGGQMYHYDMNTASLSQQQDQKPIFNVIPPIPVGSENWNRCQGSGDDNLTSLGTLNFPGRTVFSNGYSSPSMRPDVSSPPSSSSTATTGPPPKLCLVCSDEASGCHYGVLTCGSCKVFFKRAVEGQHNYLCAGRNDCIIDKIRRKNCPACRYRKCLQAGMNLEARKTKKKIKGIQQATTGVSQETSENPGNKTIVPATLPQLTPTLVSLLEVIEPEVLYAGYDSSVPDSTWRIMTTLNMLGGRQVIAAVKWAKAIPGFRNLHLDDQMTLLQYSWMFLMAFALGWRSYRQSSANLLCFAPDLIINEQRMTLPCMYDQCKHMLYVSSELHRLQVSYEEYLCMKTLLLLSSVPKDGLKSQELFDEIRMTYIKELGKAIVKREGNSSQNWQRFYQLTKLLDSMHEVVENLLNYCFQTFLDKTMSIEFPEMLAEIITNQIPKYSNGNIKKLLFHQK
Method in brief: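 MMTV-bla HeLa, beta-lactamase reporter; medium with 1% charcoal/dextran-stripped FBS; cpds up to 92 uM, 18 h, 37 C; CCF4 readout 460/530 nm; Hill fit → EC50, efficacy vs 0.1 uM dexamethasone = 100%.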

[20] = target: Thyroid hormone receptor beta (Homo sapiens) (UniProt P10828); test: qHTS assay for small molecule agonists of thyroid hormone receptor beta signaling (AID 588545; calls by dose curve;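 further: 0% = DMSO only and 100% = 10 nM T3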); conditions: TR-UAS-bla GripTite HEK 293, beta-lactamase ratio, agonist mode, 18 h; series mostly up to 76.7 µM
Method in brief: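 TR-UAS-bla-GripTite HEK 293 cells in medium with 2% charcoal/dextran FBS, 0.1 mM NEAA and 1 mM sodium pyruvate were treated with titrated compounds for 18 hrs at 37 C. Beta-lactamase reporter was read with CCF4 dye (ex 405, em 460/530 nm); EC50 from Hill fits.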

CCNC(=S)NCC
inactive: Potency [1] > 92 µM | Potency [2] > 92 µM | Potency [3] | Potency [4] | Potency [5] | Potency [6] | Potency [7] | Potency [8] | Potency [9] | Potency [10] | Potency [11] | activity change % (negative = inhibition) [13] -1.42% | Potency [14] | Potency [15] | Potency [16] | Potency [17] | max response [18] -0.653%
-2.72%: max response [12]

O=C(O)/C=C/c1ccc(/C=C/C(=O)O)cc1
9.62%: max response [12]
inactive: Potency [1] > 92 µM | Potency [2] > 92 µM | Potency [3] | Potency [4] | Potency [5] | Potency [6] | Potency [7] | Potency [8] | Potency [9] | Potency [10] | Potency [11] | activation [19] 12.3% | activity change % (negative = inhibition) [13] 2.91% | Potency [15] | Potency [16] | Potency [17] | max response [18] 0.0892%

c1ccc(SCCSc2ccccc2)cc1
-9.01%: max response [12]
inactive: Potency [1] > 92 µM | Potency [2] > 92 µM | Potency [3] | Potency [4] | Potency [5] | Potency [6] | Potency [7] | Potency [8] | Potency [9] | Potency [10] | Potency [11] | Potency [20] | activity change % (negative = inhibition) [13] 8.32% | Potency [16] | Potency [17]

c1ccc2ncccc2c1
5.03%: max response [12]
inactive: Potency [1] > 92 µM | Potency [2] > 92 µM | Potency [3] | Potency [4] | Potency [5] | Potency [6] | Potency [7] | Potency [8] | Potency [9] | Potency [10] | Potency [11] | activation [19] -12.1% | Potency [20] | activity change % (negative = inhibition) [13] 3.38% | Potency [14] | Potency [15] | Potency [16] | Potency [17] | max response [18] 5.68%

CCCCCCc1ccc(-c2ccc(C#N)cc2)cc1
inactive: Potency [1] > 92 µM | Potency [2] > 92 µM | Potency [3] | Potency [4] | Potency [5] | Potency [6] | Potency [7] | Potency [8] | Potency [9] | Potency [10] | Potency [11] | activation [19] -6.81% | Potency [20] | activity change % (negative = inhibition) [13] 6.73% | Potency [15] | Potency [16] | max response [18] -10.6%
-25.6%: max response [12]

O=c1[nH]ncc2ccccc12
inactive: Potency [1] > 92 µM | Potency [2] > 92 µM | Potency [3] | Potency [4] | Potency [5] | Potency [6] | Potency [7] | Potency [8] | Potency [9] | Potency [10] | Potency [11] | activation [19] -0.672% | Potency [20] | activity change % (negative = inhibition) [13] -18.2% | Potency [14] | Potency [15] | Potency [16] | Potency [17] | max response [18] -3.03%
10.5%: max response [12]

CCOC(=O)C1OC1c1ccccc1 (configuration not stated)
inactive: Potency [1] > 92 µM | Potency [2] > 92 µM | Potency [3] | Potency [5] | Potency [6] | Potency [7] | Potency [8] | Potency [9] | Potency [10] | Potency [11] | Potency [20] | activity change % (negative = inhibition) [13] 6.36% | Potency [15] | Potency [16] | Potency [17] | max response [18] 9.31%
2.55%: max response [12]

C/C(Cl)=C/CCl
inactive: Potency [1] > 92 µM | Potency [2] > 92 µM | Potency [3] | Potency [4] | Potency [6] | Potency [7] | Potency [8] | Potency [9] | Potency [10] | Potency [11] | Potency [20] | activity change % (negative = inhibition) [13] 0.318% | Potency [14] | Potency [15] | Potency [16] | Potency [17] | max response [18] -2.47%
-5.41%: max response [12]

OCC(CBr)(CBr)CBr
-4.28%: max response [12]
inactive: Potency [1] > 92 µM | Potency [2] > 92 µM | Potency [3] | Potency [4] | Potency [6] | Potency [7] | Potency [8] | Potency [9] | Potency [10] | Potency [11] | activation [19] 0.0544% | Potency [20] | activity change % (negative = inhibition) [13] -0.909% | Potency [14] | Potency [15] | Potency [16] | Potency [17] | max response [18] 6.71%

CCCCCCCCOc1ccc(C(=O)O)cc1
-15.5%: max response [12]
inactive: Potency [1] > 92 µM | Potency [2] > 92 µM | Potency [3] | Potency [4] | Potency [5] | Potency [6] | Potency [7] | Potency [8] | Potency [9] | Potency [10] | Potency [11] | activation [19] -4.25% | Potency [20] | activity change % (negative = inhibition) [13] 10% | Potency [14] | Potency [15] | Potency [16] | Potency [17] | max response [18] 13.3%

CC(=O)OCc1ccc2c(c1)OCO2
17.8%: max response [12]
inactive: Potency [1] > 92 µM | Potency [2] > 92 µM | Potency [3] | Potency [4] | Potency [5] | Potency [7] | Potency [8] | Potency [9] | Potency [10] | Potency [11] | Potency [20] | activity change % (negative = inhibition) [13] -11.5% | Potency [14] | Potency [15] | Potency [16] | Potency [17] | max response [18] -6.58%

C=Cc1cccc(C)c1
-15.6%: max response [12]
inactive: Potency [1] > 92 µM | Potency [2] > 92 µM | Potency [3] | Potency [4] | Potency [5] | Potency [6] | Potency [7] | Potency [8] | Potency [9] | Potency [10] | Potency [11] | activation [19] -2.15% | Potency [20] | activity change % (negative = inhibition) [13] -8.39% | Potency [14] | Potency [15] | Potency [16] | Potency [17] | max response [18] 3.54%
